In paper PMC7862700, “An all-to-all approach to the identification of sequence-specific readers for epigenetic DNA modifications on cytosine” one finds binding signal data, which are given here for 1 sequence.

What all share (experiment): DAPPL (digital affinity profiling via proximity ligation, sequencing); 10 mM Tris-HCl pH 7.5, 50 mM NaCl, 1 mM DTT, 4% glycerol, room temperature, 30 min; GST-TFs on glutathione beads, 16-mer random dsDNA library, 0.1% formaldehyde crosslink after washing; high values mean tight binding
One experiment deals with T1, FLI1 (Homo sapiens, UniProt Q01543 1-452).
T1 sequence: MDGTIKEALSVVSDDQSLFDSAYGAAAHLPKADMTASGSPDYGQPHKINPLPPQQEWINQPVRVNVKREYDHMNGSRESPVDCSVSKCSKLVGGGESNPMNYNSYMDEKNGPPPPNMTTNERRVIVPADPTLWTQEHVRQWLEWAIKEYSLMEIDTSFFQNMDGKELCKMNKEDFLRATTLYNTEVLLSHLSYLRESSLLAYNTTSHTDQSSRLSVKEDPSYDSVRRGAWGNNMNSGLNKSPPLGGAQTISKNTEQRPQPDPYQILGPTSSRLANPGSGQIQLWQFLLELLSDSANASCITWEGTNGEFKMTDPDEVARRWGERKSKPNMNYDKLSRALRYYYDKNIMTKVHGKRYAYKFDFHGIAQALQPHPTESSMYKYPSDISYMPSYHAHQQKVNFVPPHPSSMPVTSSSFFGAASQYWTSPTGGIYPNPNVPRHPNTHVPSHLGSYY
Conditions: protein: recombinant; tags: N-terminal GST; dsDNA, one strand shown. Put shortly: (§1)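 A tag-only sample was pooled with DNA-barcoded human transcription factors that had been expressed in yeast as GST fusions and captured on glutathione beads. The pools were incubated for 30 min at room temperature with 200 nmole of a random double-stranded 16-mer DNA library in Tris/NaCl/DTT/glycerol buffer, then washed, crosslinked with 0.1% formaldehyde, proximity-ligated (BsaI/T4 ligase, 1 h, 37 °C), PCR-amplified and sequenced on an Illumina NextSeq500. Binding signal is each hexamer's read frequency for a factor divided by its frequency for the tag-only sample.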

The next experiment addresses T2, ELK1 (Homo sapiens, UniProt P19419 1-428).
T2 sequence: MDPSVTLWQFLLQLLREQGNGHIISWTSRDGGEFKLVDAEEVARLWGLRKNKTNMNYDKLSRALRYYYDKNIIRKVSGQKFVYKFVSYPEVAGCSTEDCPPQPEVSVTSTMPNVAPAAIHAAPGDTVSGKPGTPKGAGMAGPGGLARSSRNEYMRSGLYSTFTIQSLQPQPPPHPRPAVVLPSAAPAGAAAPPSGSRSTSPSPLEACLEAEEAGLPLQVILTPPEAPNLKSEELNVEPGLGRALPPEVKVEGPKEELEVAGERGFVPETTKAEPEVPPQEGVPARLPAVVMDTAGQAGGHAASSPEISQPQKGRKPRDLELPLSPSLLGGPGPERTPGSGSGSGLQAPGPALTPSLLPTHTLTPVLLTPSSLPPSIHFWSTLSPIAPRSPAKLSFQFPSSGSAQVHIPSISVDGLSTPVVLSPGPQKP
Conditions: protein: recombinant; tags: N-terminal GST; dsDNA, one strand shown. The method, boiled down: as §1

The next experiment deals with T3, GABPA (Homo sapiens, UniProt Q06546 1-454).
T3 sequence: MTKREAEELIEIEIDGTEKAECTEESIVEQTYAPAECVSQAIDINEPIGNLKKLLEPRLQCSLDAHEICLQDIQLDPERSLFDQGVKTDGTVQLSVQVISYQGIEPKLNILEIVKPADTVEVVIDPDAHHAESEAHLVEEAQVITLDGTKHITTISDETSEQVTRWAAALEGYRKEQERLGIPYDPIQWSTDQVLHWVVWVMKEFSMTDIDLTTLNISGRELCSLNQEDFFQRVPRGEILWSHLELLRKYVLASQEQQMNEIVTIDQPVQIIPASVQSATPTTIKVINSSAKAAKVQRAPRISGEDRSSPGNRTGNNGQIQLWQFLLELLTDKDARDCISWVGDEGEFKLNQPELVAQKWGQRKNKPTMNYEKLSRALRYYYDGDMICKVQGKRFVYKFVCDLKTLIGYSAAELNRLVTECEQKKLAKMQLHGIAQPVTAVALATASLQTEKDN
Conditions: protein: recombinant; tags: N-terminal GST; dsDNA, one strand shown. Put shortly:
as §1

Another experiment concerns the target T4, ERG (Homo sapiens, UniProt P11308 1-479).
T4 sequence: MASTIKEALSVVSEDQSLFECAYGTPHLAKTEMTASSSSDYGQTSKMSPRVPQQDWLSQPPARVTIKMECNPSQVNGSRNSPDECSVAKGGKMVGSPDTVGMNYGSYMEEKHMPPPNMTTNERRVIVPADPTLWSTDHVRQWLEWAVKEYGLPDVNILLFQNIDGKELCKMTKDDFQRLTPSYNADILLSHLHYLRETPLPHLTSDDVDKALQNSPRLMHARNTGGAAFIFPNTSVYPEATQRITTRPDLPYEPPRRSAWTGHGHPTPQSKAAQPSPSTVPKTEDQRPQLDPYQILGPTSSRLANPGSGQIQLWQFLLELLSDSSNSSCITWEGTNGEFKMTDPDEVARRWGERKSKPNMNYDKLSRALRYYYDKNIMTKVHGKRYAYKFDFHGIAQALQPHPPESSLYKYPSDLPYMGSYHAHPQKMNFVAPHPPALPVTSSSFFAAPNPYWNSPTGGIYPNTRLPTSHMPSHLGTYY
Conditions: protein: recombinant; tags: N-terminal GST; dsDNA, one strand shown. The method, boiled down: as §1

In another experiment the target is ELF1 (Homo sapiens, UniProt P32519 1-619). Conditions: protein: recombinant; tags: N-terminal GST; dsDNA, one strand shown. Put shortly: as §1
ELF1, sequence (P32519 whole entry): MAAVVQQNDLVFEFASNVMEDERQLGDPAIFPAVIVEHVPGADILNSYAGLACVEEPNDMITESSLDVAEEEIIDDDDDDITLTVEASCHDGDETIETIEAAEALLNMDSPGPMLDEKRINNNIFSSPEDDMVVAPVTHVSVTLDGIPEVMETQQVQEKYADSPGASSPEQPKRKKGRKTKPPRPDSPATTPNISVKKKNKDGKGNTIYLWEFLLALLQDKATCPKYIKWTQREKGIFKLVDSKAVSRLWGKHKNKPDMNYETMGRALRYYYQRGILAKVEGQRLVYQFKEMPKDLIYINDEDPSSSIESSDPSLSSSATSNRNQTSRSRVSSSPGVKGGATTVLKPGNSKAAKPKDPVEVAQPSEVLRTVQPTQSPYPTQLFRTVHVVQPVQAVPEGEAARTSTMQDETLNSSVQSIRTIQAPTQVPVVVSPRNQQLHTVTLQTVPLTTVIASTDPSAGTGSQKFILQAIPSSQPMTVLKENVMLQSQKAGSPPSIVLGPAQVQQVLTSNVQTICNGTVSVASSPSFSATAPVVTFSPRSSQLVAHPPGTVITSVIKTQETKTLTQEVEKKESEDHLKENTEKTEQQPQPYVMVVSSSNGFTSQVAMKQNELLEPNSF
The next experiment addresses T5, EHF (Homo sapiens, UniProt Q9NZC4 1-300).
T5 sequence: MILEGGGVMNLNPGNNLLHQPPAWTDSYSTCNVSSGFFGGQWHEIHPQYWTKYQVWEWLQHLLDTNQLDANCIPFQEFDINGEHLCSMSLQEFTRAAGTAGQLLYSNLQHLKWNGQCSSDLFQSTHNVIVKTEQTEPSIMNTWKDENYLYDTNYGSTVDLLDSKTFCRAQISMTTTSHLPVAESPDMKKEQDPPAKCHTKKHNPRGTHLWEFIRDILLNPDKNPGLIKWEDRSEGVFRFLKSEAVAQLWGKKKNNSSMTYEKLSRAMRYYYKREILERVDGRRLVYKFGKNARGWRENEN
Conditions: protein: recombinant; tags: N-terminal GST; dsDNA, one strand shown. Put shortly: as §1

In another experiment the target is SPI1 (Homo sapiens, UniProt P17947 1-270). Conditions: protein: recombinant; tags: N-terminal GST; dsDNA, one strand shown. Put shortly: as §1
For another experiment, the target named is SPIB (Homo sapiens, UniProt Q01892 1-262). Conditions: protein: recombinant; tags: N-terminal GST; dsDNA, one strand shown. The method, boiled down: as §1
SPIB, sequence (Q01892 whole entry): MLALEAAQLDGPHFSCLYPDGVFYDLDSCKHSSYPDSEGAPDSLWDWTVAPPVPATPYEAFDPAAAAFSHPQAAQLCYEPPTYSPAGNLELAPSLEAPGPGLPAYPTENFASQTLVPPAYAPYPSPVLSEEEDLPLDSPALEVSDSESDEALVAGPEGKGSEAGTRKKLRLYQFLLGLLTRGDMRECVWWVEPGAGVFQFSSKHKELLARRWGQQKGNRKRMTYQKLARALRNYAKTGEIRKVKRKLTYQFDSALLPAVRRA
The next experiment has as its target T6, ELK3 (Homo sapiens, UniProt P41970 1-407).
T6 sequence: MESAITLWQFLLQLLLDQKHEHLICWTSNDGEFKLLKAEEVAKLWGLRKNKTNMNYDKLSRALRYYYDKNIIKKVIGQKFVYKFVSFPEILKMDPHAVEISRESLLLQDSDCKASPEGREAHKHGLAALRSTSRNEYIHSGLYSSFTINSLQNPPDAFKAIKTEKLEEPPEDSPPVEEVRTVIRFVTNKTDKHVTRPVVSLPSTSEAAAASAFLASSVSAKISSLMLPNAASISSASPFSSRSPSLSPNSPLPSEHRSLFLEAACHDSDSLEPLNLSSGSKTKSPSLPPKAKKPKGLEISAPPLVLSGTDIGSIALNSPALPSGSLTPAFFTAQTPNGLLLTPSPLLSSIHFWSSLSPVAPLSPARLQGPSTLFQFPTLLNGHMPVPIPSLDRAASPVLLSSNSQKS
Conditions: protein: recombinant; tags: N-terminal GST; dsDNA, one strand shown. Put shortly:
as §1

The target of a further experiment is T7, FEV (Homo sapiens, UniProt Q99581 1-238).
T7 sequence: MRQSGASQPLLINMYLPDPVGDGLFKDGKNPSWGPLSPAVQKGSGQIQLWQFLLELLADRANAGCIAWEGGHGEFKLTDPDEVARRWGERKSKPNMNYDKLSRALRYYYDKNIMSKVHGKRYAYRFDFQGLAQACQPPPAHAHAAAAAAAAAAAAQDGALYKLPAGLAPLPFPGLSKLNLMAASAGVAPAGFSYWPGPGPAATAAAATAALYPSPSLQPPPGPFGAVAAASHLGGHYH
Conditions: protein: recombinant; tags: N-terminal GST; dsDNA, one strand shown. The method, boiled down:
as §1

The next experiment has as its target ETV5 (Homo sapiens, UniProt P41161 1-510). Conditions: protein: recombinant; tags: N-terminal GST; dsDNA, one strand shown. The method, boiled down: as §1
For a further experiment, the target named is HSF1 (Homo sapiens, UniProt Q00613 1-529). Conditions: protein: recombinant; tags: N-terminal GST; chain copies: 3; dsDNA, one strand shown. Put shortly:
as §1

For a further experiment, the target named is T8, SPIC (Homo sapiens, UniProt Q8N5J4 1-248).
T8 sequence: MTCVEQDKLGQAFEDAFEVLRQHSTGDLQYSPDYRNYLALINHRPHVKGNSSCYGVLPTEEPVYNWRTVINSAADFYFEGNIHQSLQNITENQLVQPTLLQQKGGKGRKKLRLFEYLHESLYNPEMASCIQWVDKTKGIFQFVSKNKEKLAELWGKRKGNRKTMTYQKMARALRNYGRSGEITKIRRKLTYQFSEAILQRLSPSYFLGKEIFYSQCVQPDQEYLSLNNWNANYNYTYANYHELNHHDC
Conditions: protein: recombinant; tags: N-terminal GST; dsDNA, one strand shown. The method, boiled down:
as §1

For another experiment, the target named is ELF4 (Homo sapiens, UniProt Q99607 1-663). Conditions: protein: recombinant; tags: N-terminal GST; dsDNA, one strand shown. The method, boiled down: as §1
ELF4, sequence (Q99607 whole entry): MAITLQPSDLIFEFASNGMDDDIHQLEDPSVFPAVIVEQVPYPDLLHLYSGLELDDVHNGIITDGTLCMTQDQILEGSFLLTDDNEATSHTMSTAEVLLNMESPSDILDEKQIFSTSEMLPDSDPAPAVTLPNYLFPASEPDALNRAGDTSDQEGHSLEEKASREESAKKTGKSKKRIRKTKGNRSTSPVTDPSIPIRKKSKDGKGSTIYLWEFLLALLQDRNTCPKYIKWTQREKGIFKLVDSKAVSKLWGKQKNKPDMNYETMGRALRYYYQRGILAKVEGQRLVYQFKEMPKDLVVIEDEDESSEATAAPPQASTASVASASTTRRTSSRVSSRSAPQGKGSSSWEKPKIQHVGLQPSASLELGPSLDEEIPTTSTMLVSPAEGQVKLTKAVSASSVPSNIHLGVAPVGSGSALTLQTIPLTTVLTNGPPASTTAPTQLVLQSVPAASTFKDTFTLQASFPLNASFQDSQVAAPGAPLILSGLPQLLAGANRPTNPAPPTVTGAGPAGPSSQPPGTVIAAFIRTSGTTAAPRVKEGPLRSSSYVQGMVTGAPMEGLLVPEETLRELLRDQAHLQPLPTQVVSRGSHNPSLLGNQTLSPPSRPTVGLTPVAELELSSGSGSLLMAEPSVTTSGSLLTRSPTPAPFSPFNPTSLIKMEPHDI
Another experiment concerns the target T9, ELK4 (Homo sapiens, UniProt P28324-2 1-405).
T9 sequence: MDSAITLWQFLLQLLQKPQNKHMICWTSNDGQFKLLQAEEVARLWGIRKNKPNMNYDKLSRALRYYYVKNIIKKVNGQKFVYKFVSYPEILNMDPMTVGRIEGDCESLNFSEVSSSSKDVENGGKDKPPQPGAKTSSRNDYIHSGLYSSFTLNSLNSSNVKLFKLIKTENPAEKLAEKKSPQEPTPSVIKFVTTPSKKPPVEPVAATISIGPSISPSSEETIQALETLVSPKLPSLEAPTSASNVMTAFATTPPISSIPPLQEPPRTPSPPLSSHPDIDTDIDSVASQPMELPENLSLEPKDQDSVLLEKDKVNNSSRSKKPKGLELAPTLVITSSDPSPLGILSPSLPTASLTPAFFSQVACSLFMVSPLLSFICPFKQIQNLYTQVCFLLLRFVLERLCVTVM
Conditions: protein: recombinant; tags: N-terminal GST; dsDNA, one strand shown. The method, boiled down: as §1

The next experiment concerns the target T10, ETV2 (Homo sapiens, UniProt O00321 1-342).
T10 sequence: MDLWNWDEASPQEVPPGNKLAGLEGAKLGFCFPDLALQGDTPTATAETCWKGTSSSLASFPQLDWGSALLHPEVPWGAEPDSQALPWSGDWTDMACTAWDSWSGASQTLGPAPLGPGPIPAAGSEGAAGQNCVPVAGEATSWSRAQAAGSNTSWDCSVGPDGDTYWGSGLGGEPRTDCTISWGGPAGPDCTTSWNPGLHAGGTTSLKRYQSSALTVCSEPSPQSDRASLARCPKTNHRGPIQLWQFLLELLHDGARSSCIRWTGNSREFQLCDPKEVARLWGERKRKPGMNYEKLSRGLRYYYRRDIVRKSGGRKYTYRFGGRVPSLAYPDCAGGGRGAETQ
Conditions: protein: recombinant; tags: N-terminal GST; dsDNA, one strand shown. Put shortly: as §1

Another experiment concerns the target T11, ELF3 (Homo sapiens, UniProt P78545 1-371).
T11 sequence: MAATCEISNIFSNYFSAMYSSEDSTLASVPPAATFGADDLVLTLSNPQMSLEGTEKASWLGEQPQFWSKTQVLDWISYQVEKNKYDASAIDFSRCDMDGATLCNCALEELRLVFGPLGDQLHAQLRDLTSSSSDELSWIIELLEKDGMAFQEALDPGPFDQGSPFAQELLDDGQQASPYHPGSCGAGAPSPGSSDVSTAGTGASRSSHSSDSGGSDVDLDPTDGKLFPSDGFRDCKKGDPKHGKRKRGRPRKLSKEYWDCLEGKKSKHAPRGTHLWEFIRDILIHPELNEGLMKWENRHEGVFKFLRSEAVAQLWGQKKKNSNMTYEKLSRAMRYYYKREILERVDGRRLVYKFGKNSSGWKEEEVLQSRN
Conditions: protein: recombinant; tags: N-terminal GST; dsDNA, one strand shown. The method, boiled down: as §1

The target in a further experiment is CRX (Homo sapiens, UniProt O43186 1-299). Conditions: protein: recombinant; tags: N-terminal GST; dsDNA, one strand shown. Put shortly:
as §1

The target of a further experiment is ETV1 (Homo sapiens, UniProt P50549 1-477). Conditions: protein: recombinant; tags: N-terminal GST; dsDNA, one strand shown. Put shortly:
as §1

CRX, sequence (O43186 whole entry): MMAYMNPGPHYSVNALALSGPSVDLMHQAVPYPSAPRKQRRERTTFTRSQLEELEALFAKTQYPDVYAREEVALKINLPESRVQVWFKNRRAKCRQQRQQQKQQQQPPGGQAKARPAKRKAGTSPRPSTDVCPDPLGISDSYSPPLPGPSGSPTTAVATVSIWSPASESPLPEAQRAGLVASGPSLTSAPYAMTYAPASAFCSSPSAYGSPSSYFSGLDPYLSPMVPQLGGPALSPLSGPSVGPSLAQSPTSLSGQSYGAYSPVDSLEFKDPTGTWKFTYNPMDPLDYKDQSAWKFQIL
ETV1, sequence (P50549 whole entry): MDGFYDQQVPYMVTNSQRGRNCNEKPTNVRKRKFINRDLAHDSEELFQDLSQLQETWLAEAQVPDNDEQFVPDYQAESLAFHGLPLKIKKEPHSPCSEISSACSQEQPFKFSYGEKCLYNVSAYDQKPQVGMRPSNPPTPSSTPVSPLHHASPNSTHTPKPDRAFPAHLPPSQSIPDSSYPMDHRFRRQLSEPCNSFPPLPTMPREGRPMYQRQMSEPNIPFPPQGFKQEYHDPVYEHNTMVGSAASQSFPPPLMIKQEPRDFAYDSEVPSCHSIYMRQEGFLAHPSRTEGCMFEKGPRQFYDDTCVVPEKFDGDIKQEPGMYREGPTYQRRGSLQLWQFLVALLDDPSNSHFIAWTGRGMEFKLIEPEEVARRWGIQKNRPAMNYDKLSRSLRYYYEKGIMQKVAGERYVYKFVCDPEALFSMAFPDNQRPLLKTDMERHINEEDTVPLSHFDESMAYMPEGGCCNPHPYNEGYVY
HSF1, sequence (Q00613 whole entry): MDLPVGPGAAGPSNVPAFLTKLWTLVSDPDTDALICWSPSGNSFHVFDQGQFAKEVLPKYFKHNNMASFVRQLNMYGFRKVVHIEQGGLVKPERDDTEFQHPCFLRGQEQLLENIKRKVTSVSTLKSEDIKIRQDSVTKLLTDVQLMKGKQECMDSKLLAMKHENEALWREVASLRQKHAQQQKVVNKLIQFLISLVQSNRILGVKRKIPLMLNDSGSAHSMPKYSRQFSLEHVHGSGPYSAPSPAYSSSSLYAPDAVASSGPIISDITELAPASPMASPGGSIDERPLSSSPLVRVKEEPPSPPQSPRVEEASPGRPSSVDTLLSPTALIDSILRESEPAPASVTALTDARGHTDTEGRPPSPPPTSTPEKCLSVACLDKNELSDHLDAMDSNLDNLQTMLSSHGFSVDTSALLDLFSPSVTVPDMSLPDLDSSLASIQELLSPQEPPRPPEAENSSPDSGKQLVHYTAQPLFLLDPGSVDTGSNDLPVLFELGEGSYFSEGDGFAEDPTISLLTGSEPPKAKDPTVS
ETV5, sequence (P41161 whole entry): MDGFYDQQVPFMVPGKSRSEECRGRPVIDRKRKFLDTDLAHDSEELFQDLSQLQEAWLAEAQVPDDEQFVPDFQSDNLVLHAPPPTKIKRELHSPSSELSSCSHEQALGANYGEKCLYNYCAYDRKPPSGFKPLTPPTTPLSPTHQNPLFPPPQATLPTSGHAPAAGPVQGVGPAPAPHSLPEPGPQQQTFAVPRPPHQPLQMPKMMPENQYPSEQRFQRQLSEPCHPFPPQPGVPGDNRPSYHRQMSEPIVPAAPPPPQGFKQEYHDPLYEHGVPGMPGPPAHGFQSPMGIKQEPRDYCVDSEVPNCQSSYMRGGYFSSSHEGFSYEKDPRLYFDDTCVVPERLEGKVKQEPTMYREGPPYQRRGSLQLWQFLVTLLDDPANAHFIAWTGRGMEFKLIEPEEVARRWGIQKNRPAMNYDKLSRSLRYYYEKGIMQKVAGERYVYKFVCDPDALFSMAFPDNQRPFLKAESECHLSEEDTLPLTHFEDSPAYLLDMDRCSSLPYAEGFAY

Consider CCGATC, for which the binding signal was 1.38 fold enrichment (6-mer frequency, TF over GST control) in the experiment with FLI1; 1.25 fold enrichment (6-mer frequency, TF over GST control) in the experiment with ELK1; 1.21 fold enrichment (6-mer frequency, TF over GST control) with GABPA; 1.24 fold enrichment (6-mer frequency, TF over GST control) in the experiment with ERG; 1.28 fold enrichment (6-mer frequency, TF over GST control) with ELF1; 1.24 fold enrichment (6-mer frequency, TF over GST control) with EHF. Besides, the binding signal in the experiment with SPI1 is 1.18 fold enrichment (6-mer frequency, TF over GST control); in the experiment with SPIB it was 1.17 fold enrichment (6-mer frequency, TF over GST control); in the experiment with ELK3, 1.17 fold enrichment (6-mer frequency, TF over GST control); with FEV it was 1.24 fold enrichment (6-mer frequency, TF over GST control); with ETV5 it was 1.25 fold enrichment (6-mer frequency, TF over GST control); with HSF1 it was 1.23 fold enrichment (6-mer frequency, TF over GST control). The binding signal with SPIC is 1.27 fold enrichment (6-mer frequency, TF over GST control); in the experiment with ELF4 it was 1.2 fold enrichment (6-mer frequency, TF over GST control); with ELK4 it was 1.13 fold enrichment (6-mer frequency, TF over GST control); in the experiment with ETV2 it was 1.19 fold enrichment (6-mer frequency, TF over GST control); with ELF3 it was 1.4 fold enrichment (6-mer frequency, TF over GST control); with CRX, 1.36 fold enrichment (6-mer frequency, TF over GST control). Also, the binding signal with ETV1 is 1.12 fold enrichment (6-mer frequency, TF over GST control).
